Holding throughout (assay): Cytotoxic Profiling of Annotated Libraries Using Quantitative High-Throughput Screening (AID 1296008); also: nearly all actives have a fitted effect of over 60% in size
Holding throughout (details): Five cell lines viability, CellTiter-Glo ATP luminescence, 48-72 h; max response: active compounds read low

One assay deals with HEK293. Put shortly: (§1)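 Cytotoxicity was measured as CellTiter-Glo ATP luminescence, read after 10 min at room temperature. Compound treatment of the cells lasted 48 or 72 hr at 37 degrees Celsius in a qHTS format.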
For a further assay, the system named is HaCat. Put shortly: as §1
In the next assay the test system is KB-3-1. Put shortly: as §1
A further assay concerns NIH3T3. Put shortly: as §1

Results filed as inconclusive are left out. A number with no mark means an inactive call. Active and inactive are the calls of the source. Calls follow the shape of the dose curve; as a rule, active = well fitted inhibition curve with a large enough effect; inconclusive = small, poorly fitted or top-dose-only effect; inactive = flat fitted curve, though single readings scatter.
% is scaled to controls: 0 for no effect and ±100 for the full control effect; potency is read from the fitted curve at half-maximal effect.

`CN=C(N)NCCCCC/C=C(/C)CC(C)C1OC(=O)C(C)C(O)/C=C/C(C)C(O)CC(O)C(C)C(O)CCC(C)C(O)CC2(O)OC(CC(OC(=O)CC(=O)O)CC(O)CC(O)C(C)C(O)/C(C)=C/CCC1C)CC(O)C2O` (stereo not given): the max response in the assay on HEK293 is -1.07%; with HaCat, -0.878%; in the assay on KB-3-1 it was 1.79%; in the assay with NIH3T3, 1.75%.

`CC[C@@H](N)CNc1ccnc(-c2cc(-c3cnn(C)c3)ccc2O)n1`: the Potency is 5.17 µM (active) with HEK293, 5.8 µM (active) with HaCat, 4.61 µM (active) in the assay with KB-3-1 and 14.6 µM (active) with NIH3T3.

As for `O=[N+]([O-])c1cccc2[nH]c(CNc3nc(N4CCOCC4)nc4c3ncn4-c3ccsc3)nc12`, the Potency in the assay on HEK293 was 0.058 µM (active); in the assay on HaCat, 0.461 µM (active); in the assay on KB-3-1, 0.164 µM (active); with NIH3T3 it was 0.259 µM (active).

Regarding `CC(C)=CCC/C(C)=C/Cc1ccc(O)c(C2OC(=O)c3cc(C(=O)O)cc(O)c32)c1O` (stereo not given), the max response with HEK293 is 0.876%; with HaCat, -20.9%; in the assay on KB-3-1 it was -2.57%; with NIH3T3, 0.065%.

Take `COc1ccc(C[C@H](N)C(=O)N[C@@H]2[C@H](O)[C@H](n3cnc4c(N(C)C)ncnc43)O[C@@H]2CO)cc1`: the Potency is 1.16 µM (active) with HEK293, 1.46 µM (active) in the assay with HaCat, 0.731 µM (active) in the assay with KB-3-1 and 4.61 µM (active) in the assay on NIH3T3.

Turning to `CCCCNc1ncc2c(-c3ccc(F)cc3)nn(CC3CCC(N)CC3)c2n1` (stereo not given), the max response in the assay on HEK293 is -110%. For the same molecule, the Potency in the assay with HaCat was 10 µM (active); with KB-3-1, 2.82 µM (active); in the assay on NIH3T3 it was 6.32 µM (active).

Take `CNC(C)C(=O)NC(C(=O)N1CCCC1c1nc(C(=O)c2ccc(F)cc2)cs1)C1CCCCC1` (stereo not given): the Potency in the assay on HEK293 was 14.6 µM (active). Besides, the outcome with HaCat is “inactive; activator”. Moreover, the max response in the assay with KB-3-1 was -9.35%. In the assay with NIH3T3, the result was inactive.

For `CC(C)(C)c1ccc(S(=O)(=O)NCc2ccc(C(=O)Nc3cccnc3)cc2)cc1`, the Potency is 0.326 µM (active) in the assay with HEK293, 6.51 µM (active) in the assay with HaCat, 0.731 µM (active) with KB-3-1 and 3.66 µM (active) with NIH3T3.

With `CC(C)[N+]1(C)C2CCC1CC(OC(=O)C(CO)c1ccccc1)C2` (stereo not given), the max response is -4.72% in the assay on HEK293, -18.4% in the assay on HaCat, -2.64% in the assay with KB-3-1 and -9.66% in the assay on NIH3T3.

`CCN(CC)Cc1ccc(C(=O)N(CCc2ccccc2OC)[C@@H]2CCNC2)cc1`: the Potency was 5.63 µM (active) with HEK293, 3.99 µM (active) in the assay on KB-3-1 and 2.52 µM (active) with NIH3T3. The max response in the assay on HaCat was -4.71%.

Regarding `COC(=O)N1CCC(n2ncc3c(N4CCOCC4)nc(-c4ccc(NC(=O)Nc5ccc(CO)cc5)cc4)nc32)CC1`, the Potency is 0.058 µM (active) with HEK293, 3.66 µM (active) in the assay with HaCat, 0.231 µM (active) in the assay with KB-3-1 and 1.46 µM (active) in the assay on NIH3T3.

With `Cc1nc([C@](C)(O)CO)sc1-c1cnc(N)c(O[C@H](C)c2cc(F)ccc2-n2nccn2)c1`, the Potency with HEK293 was 13 µM (active); with HaCat, 14.6 µM (active); in the assay with KB-3-1, 18.4 µM (active); in the assay with NIH3T3, 2.06 µM (active).

As to `NC[C@@](O)(c1ccc(Cl)cc1)c1ccc(-c2cn[nH]c2)cc1`, the Potency was 5.8 µM (active) with HEK293, 8.2 µM (active) in the assay with HaCat, 11.6 µM (active) with KB-3-1 and 5.17 µM (active) with NIH3T3.

As for `C=C[C@H]1[C@H](O[C@@H]2O[C@H](CO)[C@@H](O)[C@H](O)[C@H]2O)OC=C(C(=O)OC)[C@H]1CCOC(=O)c1cc(O)c(O)c(O)c1`, the max response in the assay with HEK293 was 0.889%; with HaCat, 4.92%; in the assay on NIH3T3, -1.02%. Besides, in the assay on KB-3-1, the outcome was inactive.

As for `CC(C)c1nc(-c2ccc(NC(=O)Nc3cccc(C(F)(F)F)c3)c3ccccc23)c2c(N)nccn12`, the Potency with HEK293 is 6.51 µM (active); in the assay with HaCat, 7.31 µM (active); with KB-3-1, 5.8 µM (active); with NIH3T3, 8.2 µM (active).

For the molecule `Cc1c(CN2CCN(C(=O)C(C)O)CC2)sc2c(N3CCOCC3)nc(-c3cnc(N)nc3)nc12` (stereo not given), the Potency with HEK293 was 0.651 µM (active); in the assay on HaCat it was 2.31 µM (active); in the assay with KB-3-1 it was 0.58 µM (active); in the assay with NIH3T3, 1.3 µM (active).

On to `C[C@H]1[C@H](O)O[C@@H]2O[C@@]3(C)CC[C@H]4[C@H](C)CC[C@@H]1[C@@]24OO3`, for which the Potency was 1.84 µM (active) with HEK293, 6.51 µM (active) in the assay on HaCat, 16.4 µM (active) in the assay on KB-3-1 and 13 µM (active) with NIH3T3.

On to `CC(C)=C/C=C\[C@H](C)[C@H]1CC[C@]2(C)C[C@@H]3C(C)=CC(=O)C3/C(CO)=C\C[C@@H]12` (stereo not given in full), for which the max response in the assay on HEK293 was -20.2%; in the assay on NIH3T3, 3.13%. The molecule was classed as inactive in the assay with HaCat and in the assay on KB-3-1.

For `COC(=O)c1cc(OC)cc(OC)c1C(=O)c1c(OC)cc2c(c1O)C1CCCC(C)(O2)O1` (stereo not given), the max response was -5.64% with HEK293 and 3.65% with HaCat. In addition, the outcome with KB-3-1 and in the assay on NIH3T3 was inactive.

On to `Cn1nnc(-c2ccc(-c3ccc(N4C[C@H](CO)OC4=O)cc3F)cn2)n1`, for which the Potency in the assay with HEK293 is 4.11 µM (active). Besides, the max response with HaCat is -5.65%; with KB-3-1, -14%. For the same molecule, the molecule was called inactive in the assay with NIH3T3.

Values taken from PubChem BioAssay (NCATS).
